Assay outcomes from PubChem.
Most compounds without a hit are left out; they make up all but 2.5% or so of the library.
MCL1 BIM primary: inhibitors of MCL1 binding to BIM-BH3, primary screen, biochemical, fluorescence polarization. inhibition, % at 10.9 µM. GST-MCL1 / FITC-Bim-BH3 fluorescence polarization. AID 2057, 2009. Induced myeloid leukemia cell differentiation protein Mcl-1 (Homo sapiens), Q07820. 320,000 tested, 0.68% active;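 active = inhibition above the mean inhibition of all tested compounds plus 3 SD, set per campaign, cut at about 40% in these data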;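 also: 0% = DMSO wells and 100% = unlabeled Bim-BH3 peptide control; higher means more loss of mP so more displacement of Bim peptide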
Target sequence (Q07820 whole entry, looked up): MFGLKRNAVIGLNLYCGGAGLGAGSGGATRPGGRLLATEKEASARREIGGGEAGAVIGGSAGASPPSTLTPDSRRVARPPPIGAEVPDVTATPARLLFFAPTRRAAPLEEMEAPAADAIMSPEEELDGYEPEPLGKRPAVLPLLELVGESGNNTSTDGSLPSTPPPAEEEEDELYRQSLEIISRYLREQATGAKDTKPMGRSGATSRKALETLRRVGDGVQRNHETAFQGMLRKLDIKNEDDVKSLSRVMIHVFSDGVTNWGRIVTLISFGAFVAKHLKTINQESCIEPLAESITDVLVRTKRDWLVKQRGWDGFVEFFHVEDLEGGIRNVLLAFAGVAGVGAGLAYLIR
Mcl1 Bid PPI: Mcl-1/Bid binding inhibitors, primary screen, biochemical, TR-FRET, 1536-well; Induced myeloid leukemia cell differentiation protein Mcl-1 (Homo sapiens), Q07820; TR-FRET Mcl-1/Bid-Dy647 peptide binding; inhibition, % at 21.7 µM; 220,000 tested, 0.97% active; AID 1021, 2008;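 active = compounds that cut the binding signal by more than half at the single screening dose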;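 also: His-tagged Mcl-1 with europium anti-His antibody binding Bid BH3 peptide; 0% = Mcl-1 plus peptide wells and 100% = peptide-only wells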
Mcl-1 Bim block: inhibitors of Bim peptide binding to Mcl-1, primary screen, biochemical, bead-based flow cytometry, multiplex; inhibition, % at 10 µM; AID 1009, 2008; Induced myeloid leukemia cell differentiation protein Mcl-1 (Homo sapiens), Q07820; 190,000 tested, 0.1% active; Bim peptide-Mcl-1 binding; in the data active = inhibition above about 40%;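 also: 0% = no compound tracer wells and 100% = peptide blocker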
Mcl1-Noxa inh: Mcl-1/Noxa binding inhibitors, primary screen, biochemical, TR-FRET, 1536-well; Induced myeloid leukemia cell differentiation protein Mcl-1 (Homo sapiens), Q07820; inhibition, % at 21.7 µM; 220,000 tested, 1.5% active; TR-FRET Mcl-1/Noxa peptide binding, 2 h;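 active = compounds that cut the protein-peptide binding signal by more than 50% relative to plate controls in a single-dose test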;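 also: His-tagged Mcl-1 with rhodamine Noxa BH3 peptide and terbium anti-His antibody; 0% = Mcl-1 plus Noxa peptide wells and 100% = peptide-only wells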
14-3-3 Bad inh: inhibitors of 14-3-3 zeta/Bad binding, primary screen, biochemical, TR-FRET, bovine 14-3-3 zeta. TR-FRET 14-3-3zeta/Dy647-pBad peptide displacement, 1 h. 220,000 tested, 0.71% active. inhibition, % at 21.7 µM;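 active = inhibition above about 70%, limit read from the data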;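 also: 0% = full 14-3-3 plus peptide FRET controls and 100% = background without 14-3-3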
Target sequence (P63103 whole entry, looked up): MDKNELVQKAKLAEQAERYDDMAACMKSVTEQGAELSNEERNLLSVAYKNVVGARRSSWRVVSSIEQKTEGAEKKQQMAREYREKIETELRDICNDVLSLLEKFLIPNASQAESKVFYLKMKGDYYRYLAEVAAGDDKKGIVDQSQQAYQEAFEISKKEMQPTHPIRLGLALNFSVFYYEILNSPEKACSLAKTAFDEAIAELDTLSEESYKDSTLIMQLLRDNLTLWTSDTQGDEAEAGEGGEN
The depositor's hits bear a star; · = no result given.

SMILES	MCL1 BIM primary	Mcl1 Bid PPI	Mcl-1 Bim block	Mcl1-Noxa inh	14-3-3 Bad inh
Oc1ccccc1O	29.5	·	·	·	·
O=C1/C(=C\c2cccc([N+](=O)[O-])c2O)SC(=S)N1Cc1ccccc1	25.0	·	·	·	·
N#CC(C#N)=C1C=CC=CN1/C(=C\c1ccccc1Cl)C(=O)c1ccccc1	43.5*	12.6	25.0	64.0*	17.7
O=C(N/N=C/c1ccc(O)cc1)c1csc2ccccc12	12.9	-62.0	-6.0	21.4	25.7
Cc1ccc(NS(=O)(=O)c2cccc(C(=O)O)c2)cc1S(=O)(=O)N1CCCCC1	7.5	-40.5	12.0	71.7*	-2.6
CCCCSc1nn[nH]n1	-2.9	16.7	-2.0	18.4	76.0*
O=C(OCc1nnc(-c2ccccc2)o1)c1cn(-c2ccccc2)nc1-c1ccccc1	-0.1	-5.5	-4.0	-1.1	-14.5
Cc1ccc(SCC(=O)NC2CC3CCC(C2)N3C)cc1 (stereo not given)	10.2	2.9	·	-2.7	-7.9
Cc1ccc(-n2c(SCC(=O)NCc3ccco3)nnc2-c2cccnc2)cc1	-7.7	-24.2	-6.0	-8.3	2.4
Cc1sc2ncnc(OCC(=O)Nc3ccc4c(c3)OCCO4)c2c1C	-4.7	98.6*	1.0	-4.9	-10.1
CCN(CC)CC(=O)NC12CC3CC(CC(C3)C1)C2	-3.6	63.1*	0.0	37.0	18.3
CNC(=S)Nc1cccc([N+](=O)[O-])c1	-2.0	-84.5	10.0	-4.1	-11.8
NS(=O)(=O)c1ccc(NC(=O)COC(=O)COc2cccc(C(F)(F)F)c2)cc1	-11.8	-6.8	·	7.0	-6.1
NC1=NC(=O)/C(=C/c2cn(CCC(=O)O)nc2-c2ccc(Cl)cc2)S1	-5.2	43.1	-6.0	72.5*	5.1
CCCC(C)NCC(=O)Nc1ccccc1-c1ccccc1 (stereo not given)	-3.5	22.0	-3.0	16.4	72.3*
O=C1c2cccc3c(N4CCCCC4)ccc(c23)C(=O)N1c1ccccc1O	-4.6	-11.3	-3.0	-22.9	-2.1
CCc1cc2c(=O)c(-c3nc4ccccc4n3C)c(COCC(=O)O)oc2cc1O	2.6	-15.3	-2.0	11.2	34.6
O=C(COC(=O)c1ccccc1C(=O)N1CCN(c2ccccc2)CC1)Nc1ccc(F)cc1	48.6*	-16.7	-4.0	2.3	-2.4
CCc1cc(C(=O)Nc2cc(Cl)ccc2N2CCN(C)CC2)sc1C	-8.0	·	·	·	·
CC(=O)N1C(C)(C)CC(=NOC(=O)c2ccccc2)CC1(C)C	1.8	-3.6	-3.0	3.4	92.4*
Oc1ccc(C=NCC2COc3ccccc3O2)cc1 (stereo not given)	3.5	-8.9	80.0*	14.2	-8.7
Cn1c2ccc(F)cc2c2nc3ccccc3nc21	7.7	·	·	·	·
Cc1c(C(=O)n2cnc3ccccc32)cccc1[N+](=O)[O-]	-6.2	·	·	·	·
CNc1ccc(Br)cc(C(=O)/C=C/c2cccc(OC)c2)c1=O	11.0	0.7	8.0	80.7*	25.7
CCNc1nc(NCc2ccccc2)nc(SCC(=O)Nc2ccccc2)n1	-2.2	53.1*	-5.0	9.6	13.1
SMILES	MCL1 BIM primary	Mcl1 Bid PPI	Mcl-1 Bim block	Mcl1-Noxa inh	14-3-3 Bad inh
Cc1cc(-c2nnc(SCC(=O)c3ccc4c(c3)OCCO4)o2)no1	9.8	-26.8	-2.0	58.9*	2.4
COc1cc(C(=O)NCC(=O)N/N=C/c2ccccn2)cc(OC)c1OC	6.6	63.0*	-1.0	-8.7	-19.2
COc1ccc2cc3c(N)c(C(=O)NCc4ccco4)sc3nc2c1	23.7	-14.8	1.0	63.4*	9.8
CN1C(=O)NC(c2ccc(O)cc2)C(C(=O)c2cccs2)C1(O)C(F)(F)F (stereo not given)	-0.6	-22.0	0.0	4.7	0.3
O=C(/C=C/c1cccc([N+](=O)[O-])c1)c1cccs1	7.2	10.1	-2.0	12.8	-1.1
O=S(=O)(Nc1nccs1)c1ccc(Nc2nnc(-c3ccccc3)c3ccccc23)cc1	-4.7	16.2	-5.0	68.3*	24.8
CC1=C(C(=O)N2CCc3ccccc32)C2(CCC(C)CC2)OC1=O (stereo not given)	-0.3	-29.4	-6.0	12.3	83.5*
CCOC(=O)c1nnn(-c2nonc2N)c1CSc1ccc(C)cc1	8.4	7.8	-2.0	-9.0	3.0
CCCc1nc(SCC(=O)NNC(=O)c2ccc(OC)cc2)c2ccccc2n1	6.4	-17.9	-2.0	2.0	97.7*
O=C(OCc1ccccc1)/C(=C/c1ccc(Cl)cc1)NC(=O)c1ccccc1Cl	1.6	-6.0	-1.0	0.1	80.1*
Cc1noc(NS(=O)(=O)c2ccc(NC(=O)CSc3nc4ccccc4s3)cc2)c1C	10.2	9.4	2.0	64.5*	2.8
COc1cc(/C=C(\C#N)C(=O)c2c[nH]c3ccccc23)cc(OC)c1O	-51.4	45.5	3.0	70.4*	9.7
COc1ccc(/C=N/NC(=O)c2nc(-c3ccccc3)cc(-c3ccccc3)n2)cc1O	1.9	-6.2	0.0	68.2*	-5.0
COC(=O)[C@@]1(Cc2ccccc2)[C@H]2c3cc(C(=O)N4CCCC4)n(CCSCCO)c3C[C@H]2CN1C(=O)c1ccccc1	0.8	-13.0	-2.0	100.7*	-6.3
Clc1ccc(SCc2csc(N3CCOCC3)n2)cc1	9.7	-19.7	·	-10.4	-3.9
Oc1ccc(-c2csc(Nc3ncccn3)n2)cc1O	·	-47.5	0.0	86.9*	-7.4
COC(=O)c1c(NC(=O)COC(=O)c2ccc(NC(=O)CC#N)cc2)sc2c1CCCCC2	-18.1	18.5	0.0	67.1*	13.0
O=[N+]([O-])c1cccc(/C=N/Nc2nccnc2Cl)c1	7.7	-2.1	-1.0	6.0	1.2
S=C(NC1CCCCC1)N1CCn2cccc2C1c1cccnc1 (stereo not given)	-3.4	-28.2	-1.0	63.5*	-9.4
Cc1ccc(Cn2c(C)c3cnn(CC(=O)NC4CCCC4)c(=O)c3c2C)cc1	6.2	·	·	·	·
COc1ccc(/C=N/NC(=O)C2C3CCCCC32C)cc1OC (stereo not given)	-1.1	-12.4	0.0	6.9	-1.6
CC(C)Oc1ccc(C(=O)NC2CCCCC2)cc1	3.6	4.5	-4.0	7.4	7.7
O=C(Nc1cccc(Cl)c1)c1ccc(F)c(S(=O)(=O)N2CCN(c3ccccn3)CC2)c1	-0.9	-4.9	-1.0	-12.4	-5.5
CCN(CC)CC(=O)Nc1cc(N(C)C)nc2ccccc12	-1.8	37.1	·	48.4	57.5
